Some test systems named below: NCI-H23 lung; NCI-H226 lung; HOP-62 NSCLC; NCI-H460 lung; HOP-92 NSCLC; NCI-H522 lung; A549/ATCC NSCLC; 786-0 renal; COLO 205 colon; DU-145 prostate; K-562 leukemia; MALME-3M melanoma; MDA-MB-231 breast; RXF 393 renal; SF-268 CNS; SF-295 CNS; SF-539 CNS; UACC-257 melanoma; M14 melanoma; NCI-H322M lung.
Holding throughout (experiment): NCI-60 one-dose screen, 48 h (100 = growth as untreated, 0 = no growth, -100 = all killed)
Holding throughout (settings): 10 µM unless noted

Here are results for eight compounds from PubChem BioAssay (NCI).

Compounds without any hit were thinned out: in the full panel of roughly 83,000, 20% have a hit.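 Treatment: one concentration, 48 hours, 96-well format. Scoring: percent growth, with anything below 10 considered active.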 Values without a mark were called inactive. Active and inactive are the calls of the source.

In the case of `CC(=O)N(C)c1ccc(Nc2cc(C)[nH]c3ccc4ncnc4c23)cc1`, the growth in the assay on NCI-H23 lung is 50.4%; with NCI-H226 lung it was 54.8%; with HOP-62 NSCLC, 54.3%; in the assay on NCI-H460 lung, 22.4%; in the assay with HOP-92 NSCLC, -2.3% (active); in the assay with NCI-H522 lung it was 22.1%. Besides, the growth in the assay on A549/ATCC NSCLC is 67.2%; in the assay with 786-0 renal, 55.8%; in the assay on COLO 205 colon it was 53.3%; in the assay with DU-145 prostate, 46.5%; with K-562 leukemia it was 29.5%; in the assay on MALME-3M melanoma, 82.4%. The growth with MDA-MB-231 breast is 87.7%; in the assay with RXF 393 renal it was 41.7%; in the assay on SF-268 CNS, 55%; in the assay on SF-295 CNS it was 76.5%; in the assay with SF-539 CNS, 40.7%; with UACC-257 melanoma, 48.2%. Further, in the assay with M14 melanoma, the growth was 76.9%.
With `O=Cc1ccc2nc(C(Cl)(Cl)Cl)ccc2c1`, the growth in the assay on NCI-H23 lung was 92.4%; in the assay with NCI-H226 lung it was 97%; in the assay with NCI-H322M lung it was 91.9%; in the assay with NCI-H460 lung it was 94.7%; in the assay with HOP-92 NSCLC, 91.8%; with NCI-H522 lung, 94.4%. For the same compound, the growth with A549/ATCC NSCLC was 108%; in the assay on 786-0 renal, 99%; in the assay with COLO 205 colon it was 115%; in the assay with DU-145 prostate, 102%; in the assay on K-562 leukemia, 121%; in the assay with MALME-3M melanoma, 91.4%. Further, the growth is 108% with MDA-MB-231 breast; 94.7% in the assay with RXF 393 renal; 107% in the assay with SF-268 CNS; 97.2% in the assay on SF-295 CNS; 98.8% in the assay with SF-539 CNS; 103% with UACC-257 melanoma. Further, the growth in the assay with M14 melanoma is 81.6%.
Regarding `CN(C)c1ccc(/C=N/Nc2nnc3n2N=C(c2ccc(Cl)cc2)CS3)cc1`, the growth was 102% in the assay with NCI-H23 lung; 85% with NCI-H226 lung; 102% with NCI-H322M lung; 93.4% in the assay on NCI-H460 lung; 94.5% in the assay on HOP-92 NSCLC; 87.5% in the assay with NCI-H522 lung. The growth was 81.3% with A549/ATCC NSCLC; 88.1% in the assay on 786-0 renal; 105% with COLO 205 colon; 100% with DU-145 prostate; 79% in the assay on K-562 leukemia; 128% in the assay on MALME-3M melanoma. In addition, the growth is 101% in the assay with MDA-MB-231 breast; 69.7% in the assay on RXF 393 renal; 97.8% in the assay on SF-268 CNS; 101% in the assay on SF-295 CNS; 103% with SF-539 CNS; 106% in the assay on UACC-257 melanoma. Moreover, in the assay on M14 melanoma, the growth was 100%.
`Nc1nc(N)c2cc(CNc3ccc(Cl)c(Cl)c3)ccc2n1`: the growth is 42.8% in the assay with NCI-H23 lung; 45.2% in the assay with NCI-H226 lung; 29.5% with NCI-H322M lung; -48.8% (active) with NCI-H460 lung; -5.15% (active) with HOP-92 NSCLC; 13.4% in the assay with NCI-H522 lung. Besides, the growth with A549/ATCC NSCLC is 17.7%; in the assay on 786-0 renal, 9.65% (active); with COLO 205 colon, -79.7% (active); with DU-145 prostate, 44.6%; with K-562 leukemia it was -72.3% (active); with MALME-3M melanoma it was 47.1%. In addition, the growth in the assay with MDA-MB-231 breast is -23.9% (active); in the assay on RXF 393 renal, 26.5%; in the assay with SF-268 CNS, 35%; in the assay on SF-539 CNS, 23.7%; with UACC-257 melanoma, 32.4%; with M14 melanoma, -69.7% (active).
Take `O=C(/C=C/c1ccccc1)C(Br)C(Br)c1ccccc1` (stereo not drawn): the growth in the assay with NCI-H23 lung is 29.4%; in the assay on NCI-H226 lung, -36.8% (active); with NCI-H322M lung, 100%; in the assay on NCI-H460 lung it was 89.8%; in the assay on HOP-92 NSCLC it was -18.9% (active); in the assay with NCI-H522 lung it was -78.3% (active). In addition, the growth in the assay on A549/ATCC NSCLC was 47.2%; in the assay with 786-0 renal, -80.2% (active); in the assay on COLO 205 colon it was -74.2% (active); with DU-145 prostate, -21.3% (active); in the assay on K-562 leukemia it was 1.4% (active); in the assay with MALME-3M melanoma it was -54.3% (active). The growth in the assay on MDA-MB-231 breast is 27.7%; with RXF 393 renal it was -79.9% (active); in the assay with SF-268 CNS it was 13.9%; with SF-539 CNS, -33.1% (active); with UACC-257 melanoma, 22.8%; with M14 melanoma, 17.2%.
As for `Cc1nc2c(-c3cnc(N)nc3)nc(N3CCOCC3)nc2n1C(C)C`, the growth in the assay with NCI-H23 lung is 16.5%; with NCI-H226 lung, -1.05% (active); in the assay with NCI-H322M lung it was -5.38% (active); in the assay on NCI-H460 lung, 12.2%; in the assay with HOP-92 NSCLC it was -17.2% (active); in the assay with NCI-H522 lung, 4.22% (active). In addition, the growth in the assay on A549/ATCC NSCLC is -1.09% (active); in the assay with 786-0 renal, -8.16% (active); in the assay on COLO 205 colon, -2.93% (active); in the assay with DU-145 prostate it was 13.4%; in the assay with K-562 leukemia it was 12.6%; in the assay on MALME-3M melanoma, -19.2% (active). For the same compound, the growth in the assay with MDA-MB-231 breast was 23.9%; in the assay with RXF 393 renal, -29.6% (active); in the assay with SF-268 CNS, 9.06% (active); with SF-295 CNS, -36.1% (active); with SF-539 CNS, -42.2% (active); in the assay with UACC-257 melanoma it was -23% (active). In addition, the growth in the assay with M14 melanoma is 4.2% (active).
As for `O=C(Nc1cccc(Cl)c1)Nc1cc(C(F)(F)F)ccc1Cl`, the growth is -12.3% (active) in the assay on NCI-H23 lung; 20.8% in the assay with NCI-H226 lung; 30.8% in the assay on NCI-H322M lung; -34.6% (active) with NCI-H460 lung; -20.3% (active) in the assay with HOP-92 NSCLC; -26.9% (active) with NCI-H522 lung. Also, the growth in the assay with A549/ATCC NSCLC was 11.3%; with 786-0 renal, 8.47% (active); in the assay with COLO 205 colon, -28.2% (active); with K-562 leukemia, 16.4%; with MALME-3M melanoma, 5.85% (active); in the assay with MDA-MB-231 breast it was 25.5%. The growth in the assay on RXF 393 renal is 40.7%; with SF-268 CNS it was 41.8%; in the assay on SF-295 CNS it was -1.4% (active); in the assay on SF-539 CNS, 43.5%; with UACC-257 melanoma, 19.6%; in the assay on M14 melanoma, 18.2%.
For the compound `CC(COC(=O)c1ccccc1)N1CC2CCC(C1)O2` (stereo not drawn), the growth in the assay on NCI-H23 lung was 107%; in the assay with NCI-H226 lung it was 98.2%; in the assay with HOP-62 NSCLC, 95.1%; in the assay with NCI-H460 lung, 104%; with HOP-92 NSCLC it was 91.1%; in the assay with NCI-H522 lung, 104%. The growth in the assay on A549/ATCC NSCLC is 100%; in the assay with 786-0 renal, 99.8%; in the assay with COLO 205 colon it was 104%; in the assay on DU-145 prostate, 107%; in the assay with K-562 leukemia, 97.3%; in the assay with MALME-3M melanoma, 104%. Besides, the growth in the assay on MDA-MB-231 breast is 107%; in the assay on RXF 393 renal, 106%; in the assay with SF-268 CNS, 106%; with SF-539 CNS, 100%; with UACC-257 melanoma, 92.7%; in the assay with M14 melanoma, 99.3%.
